The source made the active and inactive calls. No stated cut-off is given here; in the data, active means inhibition above about 55%; inactive means the rest.

The inhibition is the drop in the measured response relative to a control, in per cent.

The test system of the assay is SARS coronavirus 3C-like protease (3CLpro, nsp5). In words: blockers of SARS 3CLpro activity – biochemical, fluorescence, set 2, late-stage follow-up (AID 488984). Particulars: recombinant 3CLpro, fluorogenic peptide cleavage; at 100 µM; stronger effect = higher value.
For the molecule `CC(C)c1ccc(N(C(=O)Cc2c[nH]c3ccccc23)C(C(=O)NC(C)(C)C)c2ccsc2)cc1` (centres undefined), the inhibition was 7.61% (inactive).

`CC(C)c1ccc(N(C(=O)c2ccc(C#N)cc2)C(C(=O)NC(C)(C)C)c2cccnc2)cc1` (centres undefined): the inhibition is -3.85% (inactive).

As for `CC(C)c1ccc(N(C(=O)Cc2cccc3ccccc23)C(C(=O)NC(C)(C)C)c2cccnc2)cc1` (centres undefined), the inhibition was -1.29% (inactive).

For the molecule `CC(C)(C)NC(=O)C(c1ccsc1)N(C(=O)c1ccc(C#N)cc1)c1ccc(F)cc1` (centres undefined), the inhibition is 17.4% (inactive).

Take `CC(C)c1ccc(N(C(=O)Cc2c[nH]c3ccccc23)C(C(=O)NC(C)(C)C)c2cccnc2)cc1` (centres undefined): the inhibition is 3.78% (inactive).

With `CC(C)(C)NC(=O)C(c1cccnc1)N(C(=O)c1ccc(C(F)(F)F)nc1)C1CC1` (centres undefined), the inhibition is 5.34% (inactive).

With `CC(C)(C)NC(=O)C(c1ccsc1)N(C(=O)Cc1c[nH]c2ccccc12)c1ccc(OCF)cc1` (centres undefined), the inhibition is 35.6% (inactive).

As to `CC(C)(C)NC(=O)C(c1cccnc1)N(C(=O)Cc1cccc2ccccc12)C1CC1` (centres undefined), the inhibition is 2.44% (inactive).

Regarding `CC(C)(C)NC(=O)C(c1ccsc1)N(C(=O)c1ccco1)c1ccc(C(C)(C)C)cc1` (centres undefined), the inhibition was 19.5% (inactive).

As to `CC(C)c1ccc(N(C(=O)c2ccc(C(F)(F)F)nc2)C(C(=O)NC(C)(C)C)c2ccsc2)cc1` (centres undefined), the inhibition was 8.21% (inactive).

For `CC(C)(C)NC(=O)C(c1ccsc1)N(C(=O)c1ccc(C#N)cc1)c1ccc(C(C)(C)C)cc1` (centres undefined), the inhibition is 22.7% (inactive).

For the molecule `CC(C)(C)NC(=O)C(c1cccnc1)N(C(=O)c1ccco1)c1ccc(F)cc1` (centres undefined), the inhibition is -4.66% (inactive).

Consider `CC(C)(C)NC(=O)C(c1cccnc1)N(C(=O)Cc1cccc2ccccc12)c1ccc(OCF)cc1` (centres undefined), for which the inhibition was 3.12% (inactive).

For the molecule `CC(C)(C)NC(=O)C(c1ccsc1)N(C(=O)c1cccc2c1CCCC2)C1CC1` (centres undefined), the inhibition is 34.6% (inactive).

`CC(C)(C)NC(=O)C(c1cccnc1)N(C(=O)Cc1c[nH]c2ccccc12)c1ccc(F)cc1` (centres undefined): the inhibition was 5.7% (inactive).

Take `CC(C)(C)NC(=O)C(c1cccnc1)N(C(=O)c1ccco1)C1CC1` (centres undefined): the inhibition was -1.64% (inactive).

Take `CC(C)(C)NC(=O)C(c1cccnc1)N(C(=O)c1ccc(C#N)cc1)c1ccc(OCF)cc1` (centres undefined): the inhibition was -7.47% (inactive).

In the case of `CC(C)(C)NC(=O)C(c1ccsc1)N(C(=O)c1ccco1)C1CC1` (centres undefined), the inhibition was 7.74% (inactive).

Take `CC(C)(C)NC(=O)C(c1cccnc1)N(C(=O)c1n[nH]c2ccccc12)C1CC1` (centres undefined): the inhibition is 9.27% (inactive).

Take `CC(C)(C)NC(=O)C(c1cccnc1)N(C(=O)Cc1c[nH]c2ccccc12)c1ccc(OCF)cc1` (centres undefined): the inhibition was 11.5% (inactive).

With `CC(C)c1ccc(N(C(=O)Cc2cccc3ccccc23)C(C(=O)NC(C)(C)C)c2ccsc2)cc1` (centres undefined), the inhibition was 8.43% (inactive).

Consider `CC(C)(C)NC(=O)C(c1cccnc1)N(C(=O)c1n[nH]c2ccccc12)c1ccc(OC(F)F)cc1` (centres undefined), for which the inhibition was 24.6% (inactive).

Take `CC(C)(C)NC(=O)C(c1cccnc1)N(C(=O)Cc1c[nH]c2ccccc12)c1ccc(C(C)(C)C)cc1` (centres undefined): the inhibition is 30.6% (inactive).

As to `CC(C)(C)NC(=O)C(c1cccnc1)N(C(=O)c1n[nH]c2ccccc12)c1ccc(C(C)(C)C)cc1` (centres undefined), the inhibition is 20.6% (inactive).

On to `CC(C)(C)NC(=O)C(c1ccsc1)N(C(=O)Cc1cccc2ccccc12)c1ccc(F)cc1` (centres undefined), for which the inhibition is 19.2% (inactive).

Turning to `CC(C)(C)NC(=O)C(c1cccnc1)N(C(=O)c1cccc2c1CCCC2)C1CC1` (centres undefined), the inhibition was 8.14% (inactive).

Consider `CC(C)(C)NC(=O)C(c1ccsc1)N(C(=O)c1ccc(C(F)(F)F)nc1)C1CC1` (centres undefined), for which the inhibition was 11.3% (inactive).

In the case of `Cc1nc2ccccc2n1CC(=O)N(c1ccc(N)cc1)C(C(=O)NC(C)(C)C)c1ccsc1` (centres undefined), the inhibition is 1.01% (inactive).

Take `CC(C)(C)NC(=O)C(c1cccnc1)N(C(=O)c1ccc(C(F)(F)F)nc1)c1ccc(OCF)cc1` (centres undefined): the inhibition was 13.7% (inactive).

Consider `CC(C)(C)NC(=O)C(c1cccnc1)N(C(=O)Cc1cccnc1)c1ccc(C(C)(C)C)cc1` (centres undefined), for which the inhibition was 20.2% (inactive).

With `CC(C)(C)NC(=O)C(c1ccsc1)N(C(=O)c1ccc(C(F)(F)F)nc1)c1ccc(C(C)(C)C)cc1` (centres undefined), the inhibition was 19.7% (inactive).

Take `CC(=O)Nc1ccc(N(C(=O)Cn2ccnc2C)C(C(=O)NC(C)(C)C)c2ccsc2)cc1` (centres undefined): the inhibition is 2.36% (inactive).

Consider `CC(C)(C)NC(=O)C(c1ccsc1)N(C(=O)Cc1cccc2ccccc12)c1ccc(C(C)(C)C)cc1` (centres undefined), for which the inhibition is 22.3% (inactive).

As to `CC(C)(C)NC(=O)C(c1ccsc1)N(C(=O)c1ccc(C#N)cc1)C1CC1` (centres undefined), the inhibition is 11.2% (inactive).

(Values after PubChem BioAssay AID488984 (The Scripps Research Institute Molecular Screening Center, 2010).)
